# Inconclusive results are not listed. A number with no mark means an inactive call. Activity calls are given as the source filed them. Calls follow the shape of the dose curve; as a rule, active = well fitted cell-killing curve with a large enough effect; inconclusive = small, poorly fitted or top-dose-only effect, or effect the other way; inactive = no such curve, though single readings can be large or run the other way.
# Assays:
# [1] = Viability qHTS for spleen associated tyrosine kinase inhibitor (SYKi) naive MV4-11 cells (AID 1963823); also: nearly all actives have a fitted effect of over 40% in size
# In short: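 SYK inhibitor-naive MV4-11 cells, 500 per well, exposed to compounds for 72 hr at 37 C, 5% CO2. Viability read as CellTiter-Glo luminescence after 10 min at room temperature.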
# [2] = Viability qHTS for spleen associated tyrosine kinase inhibitor (SYKi) drug resistant MV4-11 cells (AID 1963824); also: nearly all actives have a fitted effect of over 35% in size
# In short: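 CellTiter-Glo luminescence, read 10 min after reagent addition, reports viability after a 72 hr compound exposure. Cells are an MV4-11 line made resistant to SYK inhibition, seeded at 500 per well onto compound-containing plates.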
# Potency is read from the fitted curve at half-maximal effect.
SMILES,Potency [1],Potency [2],viability (% of control) [1],"viability, % of control [2]"
CC(C)(OC1OC(CO)C(O)C(O)C1O)C1CCC(O)(CO)C2CC(O)C(C)(O)C2C1 (configuration not stated),inactive,inactive,–,–
CC(C)c1nc(N(C)S(C)(=O)=O)nc(-c2ccc(F)cc2)c1/C=C/[C@@H](O)C[C@@H](O)CC(=O)O,8.2 µM (active),2.91 µM (active),–,–
CC1CC2(O)OC(=O)C3=C2C(CCC3)[C@@]12C[C@@H](c1ccoc1)OC2=O (some centres not stated),0.321 µM (active),inactive,–,–
COc1cc2ncc(-c3ccccc3)nc2cc1OC,3.66 µM (active),4.61 µM (active),–,–
CCCCCCOc1cc2c(cc1N(C)c1ncc(C(=O)O)cn1)C(C)(C)CCC2(C)C,23.1 µM (active),6.51 µM (active),–,–
C[C@H]1[C@H](C)CC[C@]2(C(=O)OC3OC(CO)C(O)C(O)C3O)CC[C@]3(C(=O)O)C(=CCC4[C@@]5(C)CC[C@H](O[C@@H]6O[C@@H](C)[C@H](OC7OC(CO)C(O)C(O)C7O)[C@@H](O)[C@H]6O)C(C)(C)C5CC[C@]43C)[C@H]12 (some centres not stated),–,–,80.8% [at 9.25 µM],108% [at 9.25 µM]
Cc1ccc([C@@H]2O[C@H](CO)[C@@H](O)[C@H](O)[C@H]2O)cc1Cc1ccc(-c2ccc(F)cc2)s1,18.6 µM (active),16.6 µM (active),–,–
CS(=O)(=O)c1ccccc1N1CCN(c2nc3c(c(=O)[nH]2)CSCC3)CC1,inactive,inactive,–,–
CC(C)(C#N)c1ccc(N2C(=O)OCc3cnc4ccc(-c5cnc6ccccc6c5)cc4c32)cc1,1.03 µM (active),1.46 µM (active),–,–
Cc1cc(N2CCCCC2)nc2ccccc12,inactive,inactive,–,–
O=C(O)/C=C/c1ccc(O)c(O[C@@H]2O[C@H](CO)[C@@H](O)[C@H](O)[C@H]2O)c1,inactive,inactive,–,–
C=C1CCC[C@]2(C)CC[C@@](O)(C(=C)C(=O)O)C[C@@H]12,inactive,inactive,–,–
Cc1cc(-c2ccc(/C=C3\SC(=Nc4ccc(Cl)c(C(=O)O)c4)NC3=O)o2)c([N+](=O)[O-])cc1C,inactive,inactive,–,–
Fc1ccc(C2CCNC[C@H]2COc2ccc3c(c2)OCO3)cc1 (some centres not stated),16.4 µM (active),9.2 µM (active),–,–
CCOc1ccc(CCNC(=O)c2cc3sc(Cl)cc3n2C)cc1OCC,inactive,1.64 µM (active),–,–
CN(C)CCn1cc(S(=O)(=O)c2cccc(F)c2)c2cccnc21,inactive,inactive,–,–
CC[C@H](Nc1ncnc2nc[nH]c12)c1oc2ccccc2c(=O)c1-c1cccc(F)c1,5.9 µM (active),14.8 µM (active),–,–
CCN(CC)CCCCNc1ncc2cc(-c3c(Cl)cccc3Cl)c(NC(=O)NC(C)(C)C)nc2n1,0.517 µM (active),0.58 µM (active),–,–
COc1cc([C@@H]2Oc3c(OC)cc(CCCO)cc3[C@@H]2CO[C@@H]2O[C@H](CO)[C@@H](O)[C@H](O)[C@H]2O)ccc1O,inactive,inactive,–,–

SMILES,Potency [1],Potency [2],viability (% of control) [1],"viability, % of control [2]"
O=C(NCC(O)CO)c1ccncc1Nc1ccc(I)cc1F (configuration not stated),0.366 µM (active),0.164 µM (active),–,–
CC(C)=CCC[C@](C)(O[C@@H]1O[C@H](CO)[C@@H](O)[C@H](O)[C@H]1O)[C@H]1CC[C@]2(C)[C@@H]1[C@H](O)CC1[C@@]3(C)CC[C@H](O)C(C)(C)C3[C@@H](O[C@@H]3O[C@H](CO)[C@@H](O)[C@H](O)[C@H]3O[C@@H]3O[C@@H](C)[C@H](O)[C@@H](O)[C@H]3O)C[C@]12C (some centres not stated),–,–,90.7% [at 9.25 µM],105% [at 9.25 µM]
CO[C@H]1[C@@H](O)[C@H](O[C@H]2CC[C@@]3(C)C(CCC4C3CC[C@]35COC6(COC(=O)C6)C3CCC45O)C2)O[C@@H](C)[C@@H]1OC1OC(CO)C(OC2OC(CO)C(O)C(O)C2O)C(O)C1O (some centres not stated),1.23 µM (active),1.1 µM (active),–,–
COC(=O)c1cc(CN2CCN(C(=N)N)CC2)cc(C(=O)N2CCN(C(=O)c3ccc(C(=N)N)cc3)CC2)c1,inactive,inactive,–,–
CCOC(=O)[C@H](CCc1ccccc1)N[C@@H](C)C(=O)N1C2CCCCC2C[C@H]1C(=O)O (some centres not stated),16.4 µM (active),6.51 µM (active),–,–
CC1(C)C2CC(OC3OC(COC4OCC(O)(CO)C4O)C(O)C(O)C3O)C1(C)CC2O (configuration not stated),inactive,inactive,–,–
CCS(=O)c1nc(-c2cccc(OCc3ccccc3)c2)cc(C(F)(F)F)n1 (configuration not stated),2.91 µM (active),5.8 µM (active),–,–
Cc1cccc(Nc2cc(Cl)nc(SCC(=O)O)n2)c1C,inactive,inactive,–,–
COc1cc2ncnc(Nc3cccc(O)c3)c2cc1OC,0.411 µM (active),0.651 µM (active),–,–
CC(=O)O[C@@H]1[C@@H](OC(=O)/C=C/c2ccccc2)[C@@H](OC(C)=O)[C@H](O[C@H]2[C@@H]3C=CO[C@@H](O[C@@H]4O[C@H](CO)[C@@H](O)[C@H](O)[C@H]4O)[C@@H]3[C@@]3(CO)O[C@@H]23)O[C@H]1C,inactive,inactive,–,–
C/C=C(/C=C(C)/C=C/C=C/C=C(\C)C(=O)C12OC1C(O)(CCO)NC2=O)C(=O)OC (configuration not stated),8.93 µM (active),11.2 µM (active),–,–
O=C(OCC1OC(Oc2ccc(O)cc2COC(=O)C2(O)C(O)CCC(=O)C2OC(=O)C2C=CCC2)C(OC(=O)C2C=CCC2)C(O)C1O)C1C=CCC1 (configuration not stated),inactive,inactive,–,–
O=C(NS(=O)(=O)c1ccc(Br)s1)c1ccc(Cl)cc1Cl,7.31 µM (active),9.2 µM (active),–,–
CC/C=C\CC1C(=O)C=CC1(CCCCC1CCC(=O)O1)OC(C)=O (configuration not stated),12.8 µM (active),7.18 µM (active),–,–
CC1(C)S[C@@H]2[C@H](NC(=O)[C@H](NC(=O)N3CCN(S(C)(=O)=O)C3=O)c3ccccc3)C(=O)N2[C@H]1C(=O)O,inactive,inactive,–,–
CN1CCN(S(=O)(=O)c2ccc(-c3cnc(N)c(C(=O)Nc4cccnc4)n3)cc2)CC1,0.893 µM (active),0.796 µM (active),–,–
CC1OC(OC2C(C)OC(OC3C(O)C(CO)OC(O[C@H]4CC[C@@]5(C)C(CC[C@]6(C)C5CC=C5C7[C@@H](C)[C@H](C)CC[C@]7(C(=O)O)CC[C@]56C(=O)O)C4(C)C)C3O)C(O)C2O)C(O)C(O)C1O (some centres not stated),–,–,75.5% [at 9.25 µM],78.3% [at 9.25 µM]
N#CC(=C(/N)Sc1ccccc1N)/C(C#N)=C(/N)Sc1ccccc1N,10.3 µM (active),7.31 µM (active),–,–
CCC/C=C/c1cc2c(C=O)c(O)c(CC=C(C)C)cc2o1,14.6 µM (active),16.4 µM (active),–,–

SMILES,Potency [1],Potency [2],viability (% of control) [1],"viability, % of control [2]"
O=C1c2ccccc2-c2nc3nnnn3nc21 (tested in a mixture with another compound),0.092 µM (active),0.103 µM (active),–,–
CC(C)(Cc1nc(-c2ccc(O)cn2)no1)C(=O)NC1=C(C(=O)O)CCCC1,inactive,inactive,–,–
COc1ccc2c(c1)CN(C(=O)CCN1CCC(Cc3ccccc3)CC1)CCS2,8.93 µM (active),8.93 µM (active),–,–
CC(C)(C)c1ccc(S(=O)(=O)NCc2ccc(C(=O)Nc3cccnc3)cc2)cc1,0.231 µM (active),0.231 µM (active),–,–
C=C(CCO[C@@H]1O[C@H](CO)[C@@H](O)[C@H](O)[C@H]1O)C(=O)O,inactive,inactive,–,–
CC[C@@H]1C[C@]1(NC(=O)[C@@H]1C[C@@H]2CN1C(=O)[C@H](C(C)(C)C)NC(=O)OCC(C)(C)CCCCc1cccc3c1CN(C3)C(=O)O2)C(=O)NS(=O)(=O)C1CC1,20.6 µM (active),18.4 µM (active),–,–
O=S(=O)(c1cccc2ccccc12)n1ccc2ccc(N3CCN4CCCC4C3)cc21 (configuration not stated),23.1 µM (active),20.6 µM (active),–,–
C=C1C(=O)O[C@@H]2[C@H]1CCC(C)=C(CCC(=O)O)[C@@]2(C)O,9.2 µM (active),4.11 µM (active),–,–
CN(CC1COCCO1)S(=O)(=O)Nc1ccc2ccc3ncc(-c4cnn(C)c4)cc3c(=O)c2c1 (configuration not stated),0.164 µM (active),0.651 µM (active),–,–
CC(C)C1(O[C@@H]2O[C@H](CO)[C@@H](O)[C@H](O)[C@H]2O)CC=C(CO)CC1 (some centres not stated),inactive,inactive,–,–
COc1ccc(NC(=O)N2CCc3c2ccc2ccccc32)cc1N1CCN(C)CC1,9.2 µM (active),8.2 µM (active),–,–
Cc1ccc(NS(=O)(=O)c2cc3c(cc2N[C@@H](C)CO)NC(=O)CC3)cc1Cl,16.4 µM (active),11.6 µM (active),–,–
OCc1ccc(O[C@@H]2O[C@H](CO)[C@@H](O)[C@H](O)[C@H]2O)cc1,inactive,inactive,–,–
CC(=O)O[C@@H]1[C@@H](O)[C@H](C)O[C@@H](O[C@H]2[C@@H]3C=CO[C@@H](O[C@@H]4O[C@H](CO)[C@@H](O)[C@H](O)[C@H]4O)[C@@H]3[C@@]3(CO)O[C@@H]23)[C@@H]1OC(=O)/C=C/c1ccccc1,inactive,inactive,–,–
Nc1c(-c2ccccc2)nc(Cl)c2c(O)n[nH]c(=O)c12,inactive,inactive,–,–
CC1OC(O[C@@H]2[C@H](O)[C@@H](OC3OC(CO)C(O)C(O)C3O)[C@H](OC(=O)[C@]34CCC(C)(C)C[C@H]3C3=CCC5[C@@]6(C)CC[C@H](O[C@@H]7O[C@H](C(=O)O)[C@@H](O)[C@H](O[C@@H]8OC[C@@H](O)[C@H](O)[C@H]8O)[C@H]7O[C@@H]7O[C@H](CO)[C@H](O)[C@H](O)[C@H]7O)[C@@](C)(C=O)C6CC[C@@]5(C)[C@]3(C)C[C@H]4O)O[C@@H]2C)C(O)C(O)C1OC1OCC(O)C(O)C1O (some centres not stated),–,–,87.4% [at 4.97 µM],89.9% [at 4.97 µM]
COc1ccc(O[C@@H]2O[C@H](CO)[C@@H](O)[C@H](O)[C@H]2O)cc1OC,inactive,inactive,–,–
CCN[C@@H]1C[C@H](N)[C@@H](O[C@H]2OC(CN)=CC[C@H]2N)[C@H](O)[C@H]1O[C@H]1OC[C@](C)(O)[C@H](NC)[C@H]1O,inactive,inactive,–,–

# — PubChem BioAssay (NCATS)
